# The source made the active and inactive calls. The calls were made as follows: active = hit-call score of the fitted dose curve at least 0.9, where 1 is the maximum; inactive = score below 0.9.
# Test: ATG_PPRE_CIS: Attagene CIS-FACTORIAL HepG2 Assay for human Peroxisome Proliferator-activated Response Element (PPRE) (AID 2282958)
# Conditions: HepG2 PPRE cis-element reporter, Attagene transcription factor profiling; actives raise or lower the signal
# How it was run: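 HepG2 cells transiently transfected with multiplexed cis-element reporter units measure endogenous transcription factor activity. After 24 h compound exposure, reporter mRNA is quantified by RT-PCR, 6-FAM labeling, HpaI digestion and capillary electrophoresis; bidirectional fits are made against DMSO baseline.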
SMILES,outcome,AC50
Nc1ccc(S(=O)(=O)Nc2nccs2)cc1,inactive,
C=C(C)C(=O)OCC(F)(F)C(F)(F)C(F)(F)F,inactive,
O=P(O)(O)OCCC(F)(F)C(F)(F)C(F)(F)C(F)(F)C(F)(F)C(F)(F)F,inactive,
CC(=O)Nc1ccc(N=Nc2cc(C)ccc2O)cc1,,39.6 µM (active)
FC(F)(F)C(F)(F)C(F)(F)C(F)(F)CCI,inactive,
CCc1c(Br)c(Br)c(Br)c(Br)c1Br,inactive,
CC(C)(C)c1ccc(OC2CCCCC2O)cc1 (stereo not drawn),inactive,
CC(C)OC(=O)c1ccccc1C(=O)OC(C)C,inactive,
CN(C)Cc1ccccc1O,inactive,
CCc1ccc(C(c2ccc(CC)cc2)C(Cl)Cl)cc1,inactive,
CC(C)c1ccccc1N,inactive,
COC(=O)CCC(F)(F)C(F)(F)C(F)(F)C(F)(F)F,inactive,
C=CC(=O)OCC(F)(F)C(F)(F)C(F)(F)C(F)(F)C(F)(F)C(F)(F)C(F)(F)F,inactive,
O=S(=O)(O)c1ccc2ccccc2c1,inactive,
CCCCC(CC)COP(=O)(O)OCC(CC)CCCC (stereo not drawn),,5.45 µM (active)
COC(=O)C1CCC(C(=O)OC)CC1 (stereo not drawn),inactive,

SMILES,outcome,AC50
Nc1cc(Cl)c(N)c(Cl)c1,inactive,
O=C(O)C(F)(F)C(F)(F)OC(F)(F)F,inactive,
CC(C)=CCCC(C)CCOC(=O)C(C)C (stereo not drawn),inactive,
N=C(N)C(F)(F)C(F)(F)C(F)(F)C(F)(F)C(F)(F)C(F)(F)C(F)(F)F,inactive,
O=C(Cl)C(F)(F)C(F)(F)C(F)(F)C(F)(F)C(F)(F)C(F)(F)C(F)(F)C(F)(F)F,,33.4 µM (active)
C=CC(F)(F)C(F)(F)C(F)(F)C(F)(F)C(F)(F)C(F)(F)C(F)(F)C(F)(F)F,inactive,
CS(C)(=O)=O,inactive,
O=C(O)C(F)(F)C(F)(F)C(F)(F)C(F)(F)C(F)(F)C(F)(F)C(F)(F)C(F)(F)C(F)(F)C(F)(F)C(F)(F)C(F)(F)F,inactive,
O=C(O)C(F)(F)C(F)(F)C(F)(F)C(F)(F)F,inactive,
Cc1ccc(S(=O)(=O)OCC(F)(F)C(F)(F)C(F)(F)C(F)(F)C(F)(F)C(F)F)cc1,inactive,
C=C(C)C(=O)OCC(F)(F)C(F)(F)C(F)(F)C(F)(F)C(F)(F)C(F)(F)C(F)(F)F,inactive,
FC(F)(F)C(F)(F)C(F)(F)C(F)(F)C(F)(F)C(F)(F)CCS,inactive,
CCCCCC=O,inactive,
CCCCCCCCC(F)(F)C(F)(F)C(F)(F)C(F)(F)C(F)(F)C(F)(F)F,inactive,
Cc1cc(C)cc(O)c1,inactive,
O=S(=O)(OCCOC(F)(F)F)C(F)(F)F,inactive,

# Test: ATG_RORE_CIS: Attagene CIS-FACTORIAL HepG2 Assay for human RAR-related Orphan Receptor Element (RORE) (AID 2282959)
# Conditions: HepG2 Attagene cis-factorial RORE reporter, mRNA; actives raise or lower the signal
# How it was run: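 HepG2 cells transiently transfected with multiple cis-element reporter transcription units, exposed to chemical for 24 h. Reporter mRNA quantified by RT-PCR, 6-FAM primer-extension labeling, HpaI digestion and capillary electrophoresis; bidirectional fit versus DMSO baseline.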
SMILES,outcome,AC50
C=C(C)C(=O)OCC(F)(F)C(F)(F)C(F)(F)F,inactive,
O=P(O)(O)OCCC(F)(F)C(F)(F)C(F)(F)C(F)(F)C(F)(F)C(F)(F)F,inactive,
CC(=O)Nc1ccc(N=Nc2cc(C)ccc2O)cc1,inactive,
FC(F)(F)C(F)(F)C(F)(F)C(F)(F)CCI,inactive,
CCc1c(Br)c(Br)c(Br)c(Br)c1Br,inactive,
CC(C)(C)c1ccc(OC2CCCCC2O)cc1 (stereo not drawn),inactive,
CC(C)OC(=O)c1ccccc1C(=O)OC(C)C,inactive,
OC[C@@H](O)[C@@H](O)[C@H](O)[C@@H](O)CO,inactive,
CN(C)Cc1ccccc1O,inactive,
CCc1ccc(C(c2ccc(CC)cc2)C(Cl)Cl)cc1,inactive,
CC(C)c1ccccc1N,inactive,
C1COCCN1,inactive,
COC(=O)CCC(F)(F)C(F)(F)C(F)(F)C(F)(F)F,inactive,
C=CC(=O)OCC(F)(F)C(F)(F)C(F)(F)C(F)(F)C(F)(F)C(F)(F)C(F)(F)F,inactive,
CCCCC(CC)COP(=O)(O)OCC(CC)CCCC (stereo not drawn),inactive,
COC(=O)C1CCC(C(=O)OC)CC1 (stereo not drawn),inactive,

SMILES,outcome,AC50
Nc1cc(Cl)c(N)c(Cl)c1,inactive,
O=C(O)C(F)(F)C(F)(F)OC(F)(F)F,inactive,
CC(C)=CCCC(C)CCOC(=O)C(C)C (stereo not drawn),inactive,
N=C(N)C(F)(F)C(F)(F)C(F)(F)C(F)(F)C(F)(F)C(F)(F)C(F)(F)F,inactive,
O=C(Cl)C(F)(F)C(F)(F)C(F)(F)C(F)(F)C(F)(F)C(F)(F)C(F)(F)C(F)(F)F,,44.5 µM (active)
C=CC(F)(F)C(F)(F)C(F)(F)C(F)(F)C(F)(F)C(F)(F)C(F)(F)C(F)(F)F,inactive,
CS(C)(=O)=O,inactive,
O=C(O)C(F)(F)C(F)(F)C(F)(F)C(F)(F)C(F)(F)C(F)(F)C(F)(F)C(F)(F)C(F)(F)C(F)(F)C(F)(F)C(F)(F)F,inactive,
O=C(O)C(F)(F)C(F)(F)C(F)(F)C(F)(F)F,inactive,
Cc1ccc(S(=O)(=O)OCC(F)(F)C(F)(F)C(F)(F)C(F)(F)C(F)(F)C(F)F)cc1,inactive,
C=C(C)C(=O)OCC(F)(F)C(F)(F)C(F)(F)C(F)(F)C(F)(F)C(F)(F)C(F)(F)F,inactive,
FC(F)(F)C(F)(F)C(F)(F)C(F)(F)C(F)(F)C(F)(F)CCS,inactive,
CCCCCCCCC(F)(F)C(F)(F)C(F)(F)C(F)(F)C(F)(F)C(F)(F)F,inactive,
Cc1cc(C)cc(O)c1,inactive,
O=S(=O)(OCCOC(F)(F)F)C(F)(F)F,inactive,

# Source: PubChem BioAssay (EPA / NIEHS)
